# Compounds with a hit are over-represented: about 6.5% of the library has one in this group of screens.
# Vaccinia Venus = vaccinia inhibition (Venus reporter) | Vaccinia virus Venus reporter expression, fluorescence | Potency, µM (titrated, usually from 36.5 µM), for inactives: top-dose activity change, negative = inhibition, most hits filed as inhibitors | actives 0.46% (n = 330,000); calls by dose curve; tested in A549 cells; note: potency is the fitted concentration of half-maximal effect; nearly all actives have a fitted effect of over 30% in size
# MARV entry inh = blocks Marburg virus binding to or entry into cells | Marburg virus pseudotyped entry inhibition, cell reporter | Potency, µM (top dose mostly 37.8 µM), inactives show top-dose activity change, negative = inhibition, most hits filed as inhibitors | actives 1.8% (n = 300,000) | AID 540276; calls by dose curve; tested in HEK293 cells; note: potency is the fitted concentration of half-maximal effect
# VACV mCherry inh = vaccinia inhibition (mCherry reporter); actives 0.63% (n = 310,000); Vaccinia virus mCherry reporter infection, fluorescence; Potency, µM (top dose mostly 36.5 µM), for the others: top-dose activity change, negative = inhibition, actives largely listed as inhibitors; calls by dose curve; tested in A549 cells; note: potency is the fitted concentration of half-maximal effect; nearly all actives have a fitted effect of over 35% in size
# HCMV inh = human cytomegalovirus inhibition; HFF cells, HCMV-luciferase reporter, 72 h; active compounds read low; activity change, negative = inhibition, % at 57.5 µM; actives 4.5% (n = 410,000); in the data active = activity change below about -60%; inconclusive = no clear call, values can overlap the other calls; inactive = above about -39%
#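 Compounds were evaluated in HFFs infected with an HCMV luciferase reporter virus (MOI 1 PFU/cell). Luciferase in lysates collected 72 h post infection served as the replication measure.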
# FMDV inh = foot and mouth disease virus antiviral activity; FMDV antiviral cell-based qHTS; Potency, µM (doses to about 57.9 µM), for the others: top-dose activity change, negative = inhibition, actives largely listed as inhibitors; actives 1.2% (n = 410,000); AID 1159524; calls by dose curve; tested in HEK293T cells; note: read-out not given here; potency is the fitted concentration of half-maximal effect; nearly all actives have a fitted effect of over 45% in size
# Lassa entry inh = Lassa virus entry inhibition; actives 1.2% (n = 300,000); Lassa virus pseudotype entry inhibition, cell reporter; Potency, µM (top dose mostly 37.9 µM), inactives show at the top dose activity change, negative = inhibition, usual class: inhibitors; AID 540256; calls by dose curve; tested in HEK293 cells; note: potency is the fitted concentration of half-maximal effect; nearly all actives have a fitted effect of over 50% in size
# Numbers without * were called inactive; i = inactive; ? = inconclusive; . = no result shown; [ ] = remark or other dose. % is set by controls: 0 for no effect and ±100 for the full control effect.
SMILES,Vaccinia Venus,MARV entry inh,VACV mCherry inh,HCMV inh,FMDV inh,Lassa entry inh
c1cncc(-c2nc(NCC3CCCO3)c3ccccc3n2)c1 (stereo not drawn),-2%,?,i,.,3%,?
O=C(Nc1ccc(F)c(F)c1)c1ccco1,.,.,.,-78*,21%,.
COc1ccc(Cl)cc1C(=O)O/N=C(\N)c1ccccn1,.,.,.,143,35%,.
Cc1ccc(-n2[nH]c(C)c(C=Nc3ccc4[nH]c(=O)[nH]c4c3)c2=O)cc1,?,?,?,23,32µM*,?
Oc1cccc2ccc(/C=C/c3ccccc3Br)nc12,5%,?,?,-87*,12%,?
COc1ccc(O)c(C=Nc2cc(NC(C)=O)c(Cl)cc2Cl)c1,-10%,-24%,i,-102*,10%,?
c1ccc(-c2cn3nc4c(nc3n2)CCCC4)cc1,-10%,1µM*,-10%,39,5.6µM*,1.1µM*
Cc1ccccc1Nc1nnc(-c2ccc(C)c(S(=O)(=O)N3CCCCC3)c2)c2ccccc12,-12%,.,?,-63*,0%,?
COc1cccc(/C=N/Nc2nc3ccccc3n3cnnc23)c1,1%,?,-5%,-28,-16%,0%
Cc1cccc(N(Cc2ccccc2)C(=O)c2cc(S(=O)(=O)N3CCOCC3)ccc2Cl)c1,-17%,13µM*,-6%,?,0%,?
C[C@@H]1CN([C@@H](C)CO)C(=O)c2cc(Br)cnc2O[C@H]1CN(C)C(=O)c1ccc2c(c1)OCO2,-11%,.,i,12,-18%,.
Cc1ccc(Cn2ncc3c(N4CCN(c5ccccc5C)CC4)ncnc32)cc1,?,?,.,-14,18µM*,?
CCC(C)Sc1oc(-c2ccco2)nc1S(=O)(=O)c1ccc(C)cc1 (stereo not drawn),-13%,10µM*,-14%,-16,26%,-10%[46.1 µM]
Cc1c(Cl)cccc1NC(=S)Nc1ccccn1,-3%,?,-8%,30,10%,.
CC(C)c1ccc(CN2C(=O)C(n3ccc4ccccc43)c3cc(Cl)ccc32)cc1 (stereo not drawn),.,.,.,-76*,.,.
CN(C)CCCN1c2ccc3ccccc3c2Sc2cccc(Cl)c21,?,?,?,3,-18%,?
Cc1cc(N)ncc1[N+](=O)[O-],-2%,-1%[46.1 µM],-6%,55,11%,11%[46.1 µM]
Cn1nc(C(F)(F)F)c(-c2ccccc2)c1NC(=O)c1cccnc1,.,.,.,-1,-4%,.
CC1CCCN(c2ccc(C(=O)NCc3cccs3)cn2)C1 (stereo not drawn),-26%,12%,-5%,-2,.,10µM*
CNc1nc(NCc2cccc(OC)c2)c2sccc2n1,-11%,.,12%,?,?,.
COc1ccc(CN2CCC2(C)C(=O)Nc2ccc(OC)c(OC)c2)cc1 (stereo not drawn),-7%,.,1%,?,-23%,.
Brc1ccc(-c2ccc(CNCCSc3nnnn3-c3ccccc3)o2)cc1,-4%,2%[46.1 µM],-3%,20,0%,21%[46.1 µM]
CCCCCCn1cc(CN2CC(N3CCN(CCO)CC3)CS2(=O)=O)nn1 (stereo not drawn),4%,.,0%,-13,-15%,.
O=C(Nc1ccc(N2CCOCC2)cc1)c1ccc(Cl)c(S(=O)(=O)N2CCCCC2)c1,.,.,.,-63*,?,.
CC(=O)Nc1cccc(S(=O)(=O)N2CCCCCC2)c1,-6%,-28%[46.1 µM],i,-100*,9%,-5%
SMILES,Vaccinia Venus,MARV entry inh,VACV mCherry inh,HCMV inh,FMDV inh,Lassa entry inh
COc1ccc(Nc2nccc3[nH]c(-c4ccccc4OC)cc23)cc1,.,.,.,-4,.,.
Clc1ccc(OCCCN2CCCCC2)c(Br)c1,-12%,15µM*,-13%,-23,26%,?
COC(=O)[C@H]1C[C@H](O)CN1S(=O)(=O)c1ccc(Br)cc1F,-8%,.,-27%,19,-19%,.
NC(=O)C1CCN(CC(=O)N2N=CCC2c2ccccc2)CC1 (stereo not drawn),-7%,.,i,-103*,2%,.
CCOc1ccc(N(CC(=O)NC2CCCCC2)S(=O)(=O)c2ccc(C)cc2)cc1,-5%,-1%[46.1 µM],-11%,-40,19%,-15%
CCc1ccc(CN2CCC(C(=O)Nc3ccc(Oc4ccccc4)nc3)CC2)o1,-23%,?,i,-72*,?,-27%[46.1 µM]
CCn1c(C)nc2cc(NS(=O)(=O)c3ccccc3)cc(C(=O)N3C[C@@H](C)O[C@@H](C)C3)c21,-10%,.,i,.,-5%,.
COc1cccc(NC(=O)c2ccc3c(O)c(S(=O)(=O)c4ccccc4)c(=O)[nH]c3c2)c1,-5%,11%[46.1 µM],-13%,-63*,-16%,-7%[46.1 µM]
COCCNc1ncnc2c1ncn2[C@H]1CN(Cc2ccco2)C[C@@H](CO)O1,-3%,.,5%,4,-4%,.
N#C/C(=C(/O)c1ccc(Cl)c([N+](=O)[O-])c1)c1nc2ccccc2[nH]1,.,.,.,?,-24%,.
COc1cc(SC)ccc1C(=O)Nc1ccccn1,-22%,?,-13%,45,-56%,?
Cc1ccc(-n2nc3c(N4CCC(C(=O)NCc5ccc(C)o5)CC4)nnc(C)c3c2C)cc1,.,.,.,-67*,-18%,.
Cc1csc(NC(=O)CS(=O)(=O)Cc2ccccc2)n1,-17%,?,-12%,-71*,21%,3%[46.1 µM]
Cc1ccc(NS(=O)(=O)c2ccc3[nH]c4c(c3c2)CCCCCC4)cc1Cl,-19%,.,-16%,-83*,0%,-14%[46.1 µM]
Cc1ccc(NC(=O)c2c(C)oc3ccc(O)c(CN4CCOCC4)c23)c(C)c1,1%,8%[46.1 µM],-4%,10,-20%,-13%[46.1 µM]
COc1ccc(COC(=O)C2=C(C)NC(=O)NC2c2ccc(O)c(OC)c2)cc1 (stereo not drawn),-17%,-8%,i,-68*,.,?
CC1(C(=O)NCc2cccnc2)CCC(=O)N1CCc1ccccc1 (stereo not drawn),-2%,.,-8%,-97*,-14%,.
CCOC(=O)[C@]12Cc3c(cc(OC)c(OC)c3OC)[C@H]1N(C1CCCCC1)C(=O)c1ccccc12,?,.,?,-102*,8.9µM*,.
CCCC(=O)NC(c1ccccc1)c1c(O)ccc2ccccc12 (stereo not drawn),.,.,.,9,-18%,.
CCn1cc(C(=O)NCCN(CC(C)C)CC(C)C)c(=O)c2cc(S(=O)(=O)N(C)C3CCCCC3)ccc21,0%,6%[46.1 µM],-9%,12,-1%,23%[46.1 µM]
Cc1ccccc1Oc1nc2c(C)cccn2c(=O)c1/C=C(\C#N)C(=O)Nc1c(C)n(C)n(-c2ccccc2)c1=O,-8%,?,i,77,32µM*,?
CCCCNC(=O)c1nc2ccccc2nc1-c1ccc(F)cc1,.,.,.,-2,.,.
CCN(CC)CCN1C(=O)C(=O)/C(=C(/O)c2c(C)[nH]c(C(=O)OC)c2C)[C@@H]1c1ccc(OC)cc1,.,22%,.,.,.,.

# Source: PubChem
